Among all 310,000 compounds or so, about 14,000 (4.5%) showed an effect of 50% or more. Effects have a minus sign here. This excerpt belongs to a sample that is enriched for strong results.
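Also: peak tail current of the secondary pulse compared with the same well before compound.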

In this test the target is human ether-à-go-go-related gene (hERG) potassium channel (human, UniProt Q12809). The test can be described thus: primary screen, population patch clamp on CHO cells stably expressing hERG; higher = less effect of the substance.
Chain of human ether-à-go-go-related gene (hERG) potassium channel (Q12809 whole entry, looked up): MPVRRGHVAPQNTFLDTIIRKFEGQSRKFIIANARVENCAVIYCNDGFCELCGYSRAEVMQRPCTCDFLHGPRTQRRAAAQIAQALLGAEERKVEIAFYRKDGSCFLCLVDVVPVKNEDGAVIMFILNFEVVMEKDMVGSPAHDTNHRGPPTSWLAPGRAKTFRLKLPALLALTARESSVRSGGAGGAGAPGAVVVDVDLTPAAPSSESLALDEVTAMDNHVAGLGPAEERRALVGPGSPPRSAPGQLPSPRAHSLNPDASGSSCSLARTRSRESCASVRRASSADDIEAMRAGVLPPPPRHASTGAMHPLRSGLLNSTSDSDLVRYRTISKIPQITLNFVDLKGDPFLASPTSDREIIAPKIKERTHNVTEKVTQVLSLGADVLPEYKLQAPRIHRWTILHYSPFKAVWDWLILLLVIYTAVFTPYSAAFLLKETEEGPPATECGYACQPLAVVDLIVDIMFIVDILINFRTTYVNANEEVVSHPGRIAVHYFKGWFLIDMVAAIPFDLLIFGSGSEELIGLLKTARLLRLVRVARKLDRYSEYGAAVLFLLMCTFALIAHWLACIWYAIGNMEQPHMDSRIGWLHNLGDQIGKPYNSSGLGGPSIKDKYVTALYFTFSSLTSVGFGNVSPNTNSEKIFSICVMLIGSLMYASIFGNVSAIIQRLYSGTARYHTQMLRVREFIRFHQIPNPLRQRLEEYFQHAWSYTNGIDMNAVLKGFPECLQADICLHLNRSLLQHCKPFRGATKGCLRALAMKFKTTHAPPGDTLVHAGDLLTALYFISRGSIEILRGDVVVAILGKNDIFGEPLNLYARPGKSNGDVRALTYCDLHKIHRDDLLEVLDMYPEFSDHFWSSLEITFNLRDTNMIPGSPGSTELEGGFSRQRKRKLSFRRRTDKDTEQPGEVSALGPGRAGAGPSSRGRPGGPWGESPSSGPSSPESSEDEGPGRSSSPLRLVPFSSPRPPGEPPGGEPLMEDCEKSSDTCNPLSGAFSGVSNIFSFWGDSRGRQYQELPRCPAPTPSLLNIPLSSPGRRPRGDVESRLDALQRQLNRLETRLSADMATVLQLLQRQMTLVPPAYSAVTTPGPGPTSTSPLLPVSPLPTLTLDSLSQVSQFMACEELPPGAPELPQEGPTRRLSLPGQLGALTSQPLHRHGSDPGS
Regarding `O=C(CCn1c(=O)oc2ccccc21)Nc1ccc(C(=O)O)cc1`, the “hERG current change (%, negative = inhibition) at 10uM” value is recorded as -45%.

For the compound `COCC(C)NC(=O)/C(=C/c1ccccc1)c1ccccc1` (centres unmarked), the “hERG current change (%, negative = inhibition) at 10uM” value is recorded as -25%.

Take `COc1ccc(OC)c(C2=NS(=O)(=O)N(C)C(C(=O)NCc3cccs3)=C2)c1`: the “hERG current change (%, negative = inhibition) at 10uM” value is -28%. On to `COc1cccc(C(=O)OCCN2CCOCC2)c1.Cl`, for which the “hERG current change (%, negative = inhibition) at 10uM” value was 6.33%. On to `Cc1nn(CCCC(=O)NCc2ccc(Cl)cc2)c(C)c1[N+](=O)[O-]`, for which the “hERG current change (%, negative = inhibition) at 10uM” value was -41.9%. The result for `Cc1ccc2nc(N3CCN(c4ccccc4)CC3)c(C=O)c(=O)n2c1` reads 11.5%. `Oc1ccc(-c2nnc(Nc3ccccc3)c3ccccc23)cc1`: the “hERG current change (%, negative = inhibition) at 10uM” value is given as -58.9%. The result for `Fc1cccc(CSc2nnc3ccc(-c4ccncc4)nn23)c1` reads -60.4%; that for `Br.FC(F)Oc1ccc(-c2csc(NNC3=NCCCCC3)n2)cc1`, -47.5%. For the compound `O=C(c1cnc2n(c1=O)CCS2)N1CCN(C(c2ccccc2)c2ccc(Cl)cc2)CC1` (centres unmarked), the “hERG current change (%, negative = inhibition) at 10uM” value is given as -52.4%. For the compound `O=C1c2ccccc2C(=O)N1CN(C(=O)COc1ccc(Cl)cc1Cl)c1cccc(F)c1`, the “hERG current change (%, negative = inhibition) at 10uM” value was 1.4%. On to `COc1ccc(SC[C@H](Cc2ccccc2)N2CCN(C)CCC2=O)cc1`, for which the “hERG current change (%, negative = inhibition) at 10uM” value is on record as -52.2%.

In the case of `Cl.O=C(CCN1CCC(c2ccccc2)C1)c1ccccc1` (centres unmarked), the “hERG current change (%, negative = inhibition) at 10uM” value is listed as -35.8%. The result for `CCn1c(CCNC(=O)c2ccc(OC)cc2)nnc1SCc1ccc(Cl)c(Cl)c1` reads -61.8%; that for `COc1ccc(-c2nc(Cn3c(SCc4ccccc4F)nc4ccncc43)c(C)o2)cc1`, 4.5%; that for `CN1CCN(C(=O)/C=C/c2ccc(Cl)c(Cl)c2)CC1`, -23%. Take `O=C(NCCc1ccccc1)C(NS(=O)(=O)c1cccc2nsnc12)c1ccccc1` (centres unmarked): the “hERG current change (%, negative = inhibition) at 10uM” value was -25.4%. On to `O=C(O)C(=O)O.O=C(c1ccccc1F)N1CCN(C2CCC(c3ccccc3)CC2)CC1` (centres unmarked), for which the “hERG current change (%, negative = inhibition) at 10uM” value is -60.5%. As to `O=C(Nc1ccc2ccccc2c1)N1CCN(c2ncccc2C(F)(F)F)CC1`, the “hERG current change (%, negative = inhibition) at 10uM” value is listed as -7.58%. With `O=C(O)C1CC=CCC1C(=O)Nc1ccc(Oc2ccc(Cl)cc2)cc1` (centres unmarked), the “hERG current change (%, negative = inhibition) at 10uM” value is reported as 7.55%. With `COc1ccc(CC2(CO)CCN(Cc3cnn(C)c3C)CC2)cc1`, the “hERG current change (%, negative = inhibition) at 10uM” value is -21.6%. The result for `COc1ccc2[nH]c(=O)c(CN(CCCN(C)C)C(=O)Nc3ccccc3)cc2c1` reads -29.2%. The figure for `CCOC(=O)C1(Cc2ccccc2C(F)(F)F)CCN(C(=O)c2cc(C)n(C)n2)CC1` is -22.6%; for `CN(C)CC1CCCCC1OC(=O)c1ccc(Br)cc1.Cl` (centres unmarked) it is -7.82%. For `Cc1ccc(NC(=O)c2cc(CC(C)C)nc3ccccc23)cc1`, the “hERG current change (%, negative = inhibition) at 10uM” value is listed as 11%.

With `CCOC(=O)C1CCN(S(=O)(=O)c2ccc(C(=O)OC)cc2)CC1`, the “hERG current change (%, negative = inhibition) at 10uM” value was found to be -1.7%. The result for `Cc1ccc(SCc2nc(N)nc(Nc3ccccc3C)n2)cc1C` reads 1.31%; that for `Cc1ccc(Nc2nnc(SCc3ccccc3)s2)cc1`, 11.9%. The result for `CCOc1ccc(NC(=O)c2c3c(nc4ccccc24)CCC3)cc1` reads 8.95%; that for `CCOCCn1cnc2sc(C(=O)NCC(=O)OCC)c(C)c2c1=O`, -3.75%. As to `COC(=O)c1ccc(OCCOc2ccc(C(=O)OC)cc2)cc1`, the “hERG current change (%, negative = inhibition) at 10uM” value was determined as -14.3%. The result for `Cc1cc(C)n(CC(C)NCc2cn[nH]c2-c2ccc(C)c(C)c2)n1` (centres unmarked) reads -35.7%; that for `CCN(CC)CCCSc1nc2ccccc2s1.O=C(O)C(=O)O`, -31.9%.

With `N=c1c2c3c(sc2nc2n1CCC2)CCCC3`, the “hERG current change (%, negative = inhibition) at 10uM” value is -28.9%. With `CCOC(=O)c1[nH]c2ccc(Br)cc2c1NC(=O)CCN1CCN(C(=O)OCC)CC1`, the “hERG current change (%, negative = inhibition) at 10uM” value worked out at -44%.

Take `CCc1cccc(NC(=O)C2CCCN(S(=O)(=O)c3cccnc3)C2)c1` (centres unmarked): the “hERG current change (%, negative = inhibition) at 10uM” value is -5.51%. The result for `COc1ccc(-c2cc(=O)[nH]c(=O)[nH]2)cc1` reads -3.74%; that for `COc1ccc(OCC(O)CN2CCCCC2)cc1.Cl` (centres unmarked), 8.1%. The figure for `Cc1cccc(OCC(=O)NNC(=O)c2cc3ccccc3oc2=O)c1` is -9.32%. The figure for `Cc1cc(N2CCN(C(=O)OC(C)(C)C)CC2)n2ncnc2n1` is -27.5%; for `CCOC(=O)N1CCc2c(sc(NC(=O)CN3CCOCC3)c2C(=O)Nc2ccccc2)C1` it is -68.8%.

These data come from article PMC4336329 (PLoS ONE, 2015).
